Results from the supplement of paper PMC9925115.

The compounds below were run on FLX1 + dox-induced PRKAR1A G325D (assay: difference in log2 fold change of viability vs plate median (dox-induced PRKAR1A G325D minus uninduced); higher = compound less effective when PKA is inhibited). Settings: concentration: not stated (2 or 5 uM); 5 days.
Experimental: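 For each plate a log2 fold change vs the plate median was derived, and the values without dox were subtracted from those with dox, averaged over three biological replicates.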

| SMILES | difference in log2 fold change of viability |
| --- | --- |
| O=c1[nH]c2ccc(Cl)cc2c(N[C@@H]2CN3CCC2CC3)c1-c1nc2ccccc2[nH]1 | -0.0624 |
| Cn1cc(C2=C(c3cn(C4CCN(Cc5ccccn5)CC4)c4ccccc34)C(=O)NC2=O)c2ccccc21 | -0.214 |
| CC(C)(C)c1cc(C=C(C#N)C#N)cc(Br)c1O | 0.78 |
| Cc1ccccc1-n1c(Cn2ncc3c(N)ncnc32)nc2cccc(C)c2c1=O | -0.0566 |
| CC(C)(C)c1cc(C=C(C#N)C#N)cc(C(C)(C)C)c1O [Tyrphostin 9] | 0.375 |
| CCN1CCN(C(=O)Cc2ccc(Nc3ncc(F)c(Nc4ccc(C(=O)Nc5ccccc5Cl)cc4)n3)cc2)CC1 [Aurora A Inhibitor I] | -0.138 |
